# Reference: PubChem BioAssay (Tox21)
# Inconclusive results are not listed. Entries that show only a call come without a potency. Calls of active or inactive are those of the source. Calls come from the whole dose curve; as a rule, active = well fitted cell-killing curve with a large enough effect in the repeat runs; inconclusive = weak or mixed curves, or effect the other way; inactive = flat fitted curve, though single readings scatter.
# Test: qHTS assay to identify small molecule agonists of the sonic hedgehog signaling (Shh) pathway - cell viability counter screen (AID 1259366); note: nearly all actives have a fitted effect of over 50% in size
# Conditions: NIH/3T3 Gli1-Luc viability, CellTiter-Fluor, 24 h; series mostly up to 92.4 µM
# From the text: National Center for Advancing Translational Sciences [NCATS]
# NIH Chemical Genomics Center [NCGC]
# U.S. Environmental Protection Agency [EPA]
# National Institutes of Environmental Health Sciences [NIEHS]
# National Toxicology Program [NTP]
# U.S. Food and Drug Administration [FDA]
# The sonic hedgehog (Shh) pathway is essential for normal embryonic development. Dysregulation of the Shh pathway can cause severe developmental defects in organs. Therefore chemicals that interfere with the pathway are potential developmental toxicants. A cell line designated 3T3Gli1-Luc (DMB/OARSA/CFSAN/FDA, Laurel, MD), a NIH/3T3 derived clone containing stably integrated Gli1-Luc reporter is used to detect chemical interference of the Shh pathway, by changes in the expression of the firefly Luc gene under the control of the Gli1 transcriptional response element. This cell line was used to screen Tox21 libraries for identifying and prioritizing the potential developmental toxicants that interfere Shh pathway. The cytotoxicity of the compounds was tested in parallel by measuring the cell viability using CellTiter-Fluor assay system (Promega, Madison, WI) in the same wells.
# Tox21 Assay Protocol Summary:
# 3T3 Gli1-Luc cells were dispensed at 2,000 per well in 5uL of culture medium into white solid bottom 1536-well plates (Greiner Bio-One, Monroe, NC) using a Multidrop Combi (Thermo Scientific, Waltham, MA) dispenser. The assay plates were incubated at 37 C and 5% CO2 for 4hr, and then 23nL of compounds dissolved in DMSO and positive control were transferred using a Pintool station (Wako, San Diego, CA). The assay plates were incubated at 37C and 5% CO2 for 24hr. For viability read, after 23hr of compound treatment, 1uL of CellTiter-Fluor reagent (Promega Corporation, Madison, WI) was added to each well of the assay plates using Flying Reagent Dispenser (FRD, Aurora Discovery, San Diego, CA) and incubated the assay plates at 37C for 1hr. The fluorescence signal was quantified using a ViewLux plate reader (Perkin Elmer, Shelton, CT).
# Potency is the fitted concentration of half-maximal effect.
SMILES,Potency,"viability change, negative = cytotoxic"
Cc1c(C2(c3cc(Br)c(O)c(Br)c3C)OS(=O)(=O)c3ccccc32)cc(Br)c(O)c1Br,9.4 µM (active),–
CC(=O)NCCO,inactive,–
CC(C)c1ccc(C(=O)N=C(N)N)cc1S(C)(=O)=O,inactive,–
CCC(C)(C)C(=O)O,inactive,–
CCN(CC)C(=O)N1CCN(C)CC1,inactive,–
O=NN(CCCl)C(=O)NCCCl,inactive,–
CC(=O)OC(C)C[N+](C)(C)C (stereo not given),inactive,–
COc1ccc(/C=C/C(=O)c2ccc(OC)cc2OC)cc1,inactive,–
CC(C)C1CCC(C(=O)N[C@H](Cc2ccccc2)C(=O)O)CC1 (stereo not given in full),inactive,–
CC(C)(C)S,inactive,–
C=CC(=O)O,inactive,–
C1CCCCC1,inactive,–
COc1cc(NC(C)CCCN)c2ncccc2c1 (stereo not given),inactive,–
CC(=O)OCC1=C(C(=O)O)N2C(=O)[C@@H](NC(=O)CSc3ccncc3)[C@H]2SC1,inactive,–
O=C(O)CCC(=O)OC[C@@H](NC(=O)C(Cl)Cl)[C@H](O)c1ccc([N+](=O)[O-])cc1,inactive,–
CCC(Cl)CC(Cl)C(Cl)C(Cl)C(Cl)C(C)Cl (stereo not given),–,-0.751% [at 19 µM] (inactive)
Cc1cc(CCC(=O)OCCOCCOCCOC(=O)CCc2cc(C)c(O)c(C(C)(C)C)c2)cc(C(C)(C)C)c1O,inactive,–
CCC(=O)OCc1ccc(OC)cc1,inactive,–
CCCCCc1ccco1,inactive,–
COc1cc(OC)c2ccc(=O)oc2c1,inactive,–

SMILES,Potency,"viability change, negative = cytotoxic"
Nc1ccc(F)cc1,inactive,–
CC(CN(CCN(CC(C)OCCO)CC(C)OCCO)CC(C)OCCO)OCCO (stereo not given),inactive,–
CCc1ccc(C)cc1,inactive,–
CCOC(=O)Oc1ccc(CCNC(=O)[C@H](CCSC)NC(C)=O)cc1OC(=O)OCC,inactive,–
CN1C(CSCC(F)(F)F)Nc2cc(Cl)c(S(N)(=O)=O)cc2S1(=O)=O (stereo not given),inactive,–
COc1ccc(C)cc1,inactive,–
CCCCCCCC(=O)Oc1c(Br)cc(C#N)cc1Br,inactive,–
Cc1ccc(Nc2c(F)cccc2Cl)c(CC(=O)O)c1,inactive,–
CC(=O)OCCC(C)CC(C)(C)C (stereo not given),inactive,–
Nc1ccc(S(=O)(=O)NCc2ccccc2)cc1,inactive,–
CS(=O)(=O)c1ccc([C@@H](C[C@H]2CCC(=O)C2)C(=O)Nc2cnccn2)cc1Cl,inactive,–
O=C(O)CNC(=O)c1ccccc1I,inactive,–
CC(C)OC(=O)c1ccccc1C(=O)OC(C)C,inactive,–
O=C(Nc1ccc(C(=O)O)c(O)c1)c1ccccc1,inactive,–
O=[N+]([O-])C1(Br)COCOC1,43.3 µM (active),–
COC(CC(C)CCCC(C)(C)O)OC (stereo not given),inactive,–
C=Cc1ccc(OC(C)=O)cc1,inactive,–
O=C(/C=C/c1ccc([N+](=O)[O-])cc1)c1ccccc1,inactive,–
CC(=O)C(=O)CC(C)C,inactive,–
CC(C(=O)O)c1ccc(C(=O)c2cccs2)cc1 (stereo not given),inactive,–
